We go through eight molecules from PubChem BioAssay (NCI).

Each structure is given as a SMILES string. About 83,000 compounds went through this panel and 20% of them were active in at least one assay; those are over-represented in the sample as a whole.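 Assay: single dose, 48 h. Readout: percent growth (0 = no net growth; negative = cell death). Active: <10.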 Values without a mark were called inactive. The source made the active and inactive calls.

Test systems include RPMI-8226 leukemia; OVCAR-8 ovarian; OVCAR-5 ovarian; OVCAR-4 ovarian; SK-OV-3 ovarian; IGROV1 ovarian; OVCAR-3 ovarian; HS 578T breast; NCI/ADR-RES ovarian; T-47D breast; BT-549 breast; MDA-MB-435 melanoma; SW-620 colon; MCF7 breast; HCT-116 colon; HCC-2998 colon; KM12 colon.
What all share (experiment): NCI-60 one-dose screen, 48 h (100 = growth as untreated, 0 = no growth, -100 = all killed)
What all share (conditions): 10 µM unless noted

`Cc1ccc(SC2c3ccc(C)cc3Oc3nc(N)c(C#N)c(N)c32)cc1` (stereo unspecified): the growth with RPMI-8226 leukemia was 12.8%; with OVCAR-8 ovarian, 95%; in the test with OVCAR-5 ovarian, 121%; in the test on OVCAR-4 ovarian, 74.8%; in the test on SK-OV-3 ovarian it was 102%; in the test on IGROV1 ovarian, 25.9%. Besides, the growth is 55.2% in the test on OVCAR-3 ovarian; 96.2% in the test with HS 578T breast; 92.1% in the test with NCI/ADR-RES ovarian; 16.8% with T-47D breast; 78.9% in the test on BT-549 breast; 91.6% with MDA-MB-435 melanoma. In addition, the growth with SW-620 colon is 64.6%; with MCF7 breast it was 5.14% (active); with HCT-116 colon, 81.7%; in the test with HCC-2998 colon it was 103%; in the test on KM12 colon it was 96.8%.

For the molecule `COc1cc(F)c(-c2nc3c(C)cccc3n2Cc2c(F)cccc2F)c(F)c1`, the growth with RPMI-8226 leukemia is 68.2%; in the test on OVCAR-8 ovarian, 90.5%; in the test with OVCAR-5 ovarian, 94.6%; in the test on OVCAR-4 ovarian it was 77.6%; in the test with SK-OV-3 ovarian it was 90.5%; in the test with IGROV1 ovarian it was 69.4%. The growth was 96.2% in the test with OVCAR-3 ovarian; 91.6% in the test with HS 578T breast; 77.9% in the test with NCI/ADR-RES ovarian; 71.4% in the test on T-47D breast; 98.5% in the test with BT-549 breast; 94.8% in the test on MDA-MB-435 melanoma. For the same molecule, the growth with SW-620 colon is 91.6%; in the test on MCF7 breast, 78.5%; in the test with HCT-116 colon, 74.6%; with HCC-2998 colon it was 82.1%; in the test with KM12 colon, 90.1%.

On to `N#Cc1ccc(N2Cc3cc(Cl)ccc3OC3=C2C(=O)N(Cc2ccc(F)cc2)C3=O)cc1`, for which the growth in the test with RPMI-8226 leukemia was -21.8% (active); with OVCAR-8 ovarian it was -26.9% (active); in the test on OVCAR-5 ovarian it was -1.59% (active); in the test with OVCAR-4 ovarian, -25.8% (active); in the test on SK-OV-3 ovarian, 102%; with IGROV1 ovarian, -5.53% (active). The growth with OVCAR-3 ovarian is -89% (active); in the test with HS 578T breast, 27%; with NCI/ADR-RES ovarian, 10.1%; in the test with T-47D breast, -70.3% (active); in the test on BT-549 breast it was -63.3% (active); with MDA-MB-435 melanoma, -48.8% (active). The growth with SW-620 colon was -81% (active); with MCF7 breast, -19.5% (active); in the test on HCT-116 colon, -90.4% (active); in the test with HCC-2998 colon, 42.2%; in the test with KM12 colon, 52.6%.

`COc1ccc(/C=C/C(=O)C(CC2CCC2)C(=O)/C=C/c2ccc(OC)c(OC)c2)cc1OC`: the growth in the test with RPMI-8226 leukemia was -7.68% (active); with OVCAR-8 ovarian, 3.28% (active); with OVCAR-5 ovarian it was -12.9% (active); with OVCAR-4 ovarian, 35.2%; in the test on SK-OV-3 ovarian, 16.2%; in the test on IGROV1 ovarian it was -17.1% (active). Besides, the growth in the test on OVCAR-3 ovarian was -33.2% (active); in the test on HS 578T breast it was 25.4%; with NCI/ADR-RES ovarian, 3.14% (active); with T-47D breast, -5.5% (active); with BT-549 breast, -23.5% (active); with MDA-MB-435 melanoma it was -11.5% (active). Also, the growth with SW-620 colon was -26.3% (active); in the test with MCF7 breast, 6.93% (active); in the test on HCT-116 colon, -75.8% (active); with HCC-2998 colon, -80.6% (active); with KM12 colon, -33.5% (active).

Regarding `C#CCN1C(=O)c2ccccc2N(CC#C)C12CCN(Cc1cn(CC(=O)Nc3ccccc3C(N)=O)nn1)CC2`, the growth in the test with RPMI-8226 leukemia was 82.2%; in the test with OVCAR-8 ovarian, 100%; in the test on OVCAR-5 ovarian, 89.2%; in the test on OVCAR-4 ovarian, 89%; in the test on SK-OV-3 ovarian it was 106%; in the test on IGROV1 ovarian, 82.4%. Further, the growth with OVCAR-3 ovarian was 84.4%; with HS 578T breast it was 91.8%; with NCI/ADR-RES ovarian, 80.5%; in the test with T-47D breast, 77%; with BT-549 breast, 72.4%; in the test with MDA-MB-435 melanoma, 91.9%. In addition, the growth in the test on SW-620 colon is 94%; in the test on MCF7 breast, 83.8%; in the test with HCT-116 colon, 74.4%; with HCC-2998 colon it was 100%; in the test on KM12 colon it was 88.8%.

In the case of `[2H]c1nc(Nc2ncc3cc(C(=O)N(C)C)n(C4CCCC4)c3n2)c([2H])c([2H])c1N1C([2H])([2H])C([2H])([2H])NC([2H])([2H])C1([2H])[2H]`, the growth in the test on RPMI-8226 leukemia is 31%; in the test with OVCAR-8 ovarian, 73.8%; in the test on OVCAR-5 ovarian, 40.3%; in the test on OVCAR-4 ovarian, 93.1%; with SK-OV-3 ovarian, 57.1%; in the test with IGROV1 ovarian, 65.8%. Also, the growth in the test with OVCAR-3 ovarian is 97%; with HS 578T breast it was 67.1%; in the test on NCI/ADR-RES ovarian it was 106%; in the test with T-47D breast, 53.2%; with BT-549 breast it was 89.4%; with MDA-MB-435 melanoma it was 68.9%. Moreover, the growth in the test on SW-620 colon is 35.5%; in the test on MCF7 breast, 46.9%; in the test on HCT-116 colon, 40.9%; with HCC-2998 colon it was 77.5%; in the test with KM12 colon it was 42.5%.

As for `CCCCn1c2cc(OCc3cn(-c4ccc(Cl)cc4)nn3)ccc2c2ccnc(C)c21`, the growth is -34.3% (active) in the test on RPMI-8226 leukemia; 29.7% in the test on OVCAR-8 ovarian; 39.5% with OVCAR-5 ovarian; 18.2% in the test on OVCAR-4 ovarian; 52.9% in the test on SK-OV-3 ovarian; 39.3% in the test with IGROV1 ovarian. For the same molecule, the growth with OVCAR-3 ovarian is 30.1%; in the test on HS 578T breast, 54.2%; in the test with NCI/ADR-RES ovarian, 28%; in the test with T-47D breast, 22.2%; with BT-549 breast, 61.7%; in the test on MDA-MB-435 melanoma, 60.2%. Also, the growth is 34.2% in the test with SW-620 colon; 25.8% with MCF7 breast; 8.91% (active) in the test on HCT-116 colon; 43.8% in the test with HCC-2998 colon; 41.9% in the test on KM12 colon.

As to `C/C(=N\NC(=O)c1ccncc1)c1ccc(N)cc1`, the growth in the test on RPMI-8226 leukemia was 97.5%; in the test with OVCAR-8 ovarian, 101%; with OVCAR-5 ovarian it was 107%; in the test with OVCAR-4 ovarian, 94.4%; with SK-OV-3 ovarian, 101%; with IGROV1 ovarian, 97.4%. Also, the growth with OVCAR-3 ovarian is 105%; in the test with HS 578T breast, 96.8%; in the test on NCI/ADR-RES ovarian, 111%; in the test on T-47D breast, 83.8%; in the test with BT-549 breast it was 93.2%; in the test on MDA-MB-435 melanoma, 102%. For the same molecule, the growth with SW-620 colon was 101%; in the test on MCF7 breast, 95.9%; in the test with HCT-116 colon it was 99.6%; with HCC-2998 colon, 106%; in the test on KM12 colon it was 106%.
